Compounds with a hit are over-represented: about 7.9% of the library has one in this group of screens.
HT1080NT lethal = kills 2HG-producing HT-1080-NT fibrosarcoma cells. HT-1080-NT fibrosarcoma viability, CellTiter-Glo ATP luminescence, 48 h. Potency, µM (titrated, usually from 46.1 µM), inactives show top-dose activity, negative = less viability, usual class: cytotoxic. 360,000 compounds, 1.6% hits;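 note: NT is the 2HG producing partner of a matched IDH1 knockdown line; 0% = DMSO-treated cells and -100% = media-only wells without cells; nearly all actives have a fitted effect of over 55% in size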
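Viability of the 2HG-overproducing fibrosarcoma line after 48 hours of compound exposure at 37 degrees C was determined by luminescence with CellTiter-Glo, and concentration-effect curves were then fitted and categorized.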
KB-3-1 tox = KB-3-1 parental cell cytotoxicity; KB-3-1 viability, CellTiter-Glo ATP luminescence, 72 h; Potency, µM (doses to about 46.1 µM), hits mostly cytotoxic; 400,000 compounds, 1.4% hits; AID 1347075; note: % is set by controls: 0 for no effect and ±100 for the full control effect; nearly all actives have a fitted effect of over 60% in size
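Luminescent ATP read-out (CellTiter-Glo) measures survival of drug-naive KB-3-1 cells after 72 h compound exposure at 37 °C. Titration series was screened from lowest to highest concentration, with DMSO vehicle plates as background controls.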
KB-V1 MDR tox = KB-V1 MDR subline cytotoxicity. KB-V1 MDR cells viability, CellTiter-Glo, 72 h. Potency, µM (highest dose often 46.1 µM), hits mostly cytotoxic. 400,000 compounds, 3.4% hits. AID 1347076; note: % is set by controls: 0 for no effect and ±100 for the full control effect; nearly all actives have a fitted effect of over 60% in size
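qHTS viability screen in drug-selected KB-V1 MDR cells: 72 h compound treatment at 37 degrees C, ATP luminescence end point.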
MCF10A rerep = DNA re-replication induction in MCF 10a cells; MCF 10A DNA re-replication, Hoechst nuclear intensity, 48 h; Potency, µM (top dose mostly 46.1 µM), without a hit: at the top dose activity, positive = re-replication, actives largely listed as activators; 350,000 compounds, 2.9% hits; note: % of control where 0% means no effect; nearly all actives have a fitted effect of over 50% in size
SW480 rereplic = inducers of DNA re-replication in SW480 colon cancer cells | SW480 DNA re-replication, Hoechst DNA content imaging, 48 h | Potency, µM (doses to about 46.1 µM), for inactives: at the highest dose re-replication activation, actives largely listed as activators | 340,000 compounds, 1.8% hits | AID 624297; note: % of control where 0% means no effect; nearly all actives have a fitted effect of over 55% in size
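Cells (250 per well) received 23 nL compound or DMSO by pin tool and were kept 48 hr at 37 C, 5% CO2. Nuclei were then stained with Hoechst for 40 min and scanned for DNA content.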
HT1080 IDH1KD tx = toxicity to HT-1080 IDH1 knockdown cells (counter line) | HT-1080 IDH1 knockdown viability, ATP luminescence, 48 h | AID 686971 | 360,000 compounds, 2% hits | Potency, µM (series often up to 46.1 µM), without a hit: at the highest dose activity, negative = toxicity, usual class: cytotoxic;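 note: 0% = DMSO wells and -100% = cell-free medium wells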
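Luminescent ATP read-out (CellTiter-Glo, 10 min at room temperature) after 48 h compound exposure at 37 °C gave viability of IDH1-knockdown HT-1080 cells. Activity was normalised to DMSO and cell-free wells, then fitted as concentration-response curves.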
* = called active by the depositor; i = inactive; ? = inconclusive; . = not tested or not shown; [ ] = dose if it differs, or a comment. Calls come from the whole dose curve; as a rule, active = well fitted curve in the direction sought with a large enough effect; inconclusive = small, poorly fitted or top-dose-only effect, or another doubt; inactive = no such curve, though single readings can be large; an effect the other way counts as inactive or inconclusive. Potency is the fitted concentration of half-maximal effect.

SMILES	HT1080NT lethal	KB-3-1 tox	KB-V1 MDR tox	MCF10A rerep	SW480 rereplic	HT1080 IDH1KD tx
Cc1ccc(S(=O)(=O)Oc2cccc([N+](=O)[O-])c2)cc1	-16%	i	i	?	?	-18%
CC(C)(C)c1ccc(CC(=O)N2CCC2(C)C(=O)NS(=O)(=O)c2cccc(F)c2)cc1 (configuration not stated)	3%	i	i	.	.	-4%
CC1CCN(CCc2nc3cc(NC(=O)COc4ccc([N+](=O)[O-])cc4)ccc3n2C)CC1	-7%	?	i	?	21µM*	?
CCN(CC)c1ccc2cc(-c3nc(-c4ccccc4)no3)c(=O)oc2c1	.	i	i	.	.	.
O=C(Nc1nc(-c2ccccc2)cs1)C1CCCCN1S(=O)(=O)c1ccccc1 (configuration not stated)	?	i	?	6%	-2%	?
CC(NC(=O)COC(=O)c1cn(-c2ccccc2)nc1-c1cccs1)c1ccccc1 (configuration not stated)	0%	i	21µM*	?	6%	-5%
COc1cc(C=c2c3ccccc3n3c2cc(-c2ccccc2)[n+]3C)cc(OC)c1OC	-15%	?	?	?	?	?
Cc1ccc2nc(SCC(=O)Nc3cccc(S(=O)(=O)N(C)C)c3)[nH]c2c1	-15%	i	?	?	1%	-13%
CC(=O)c1ccc(-n2nnnc2SCC(=O)N2CCc3ccccc3C2)cc1	8%	i	12µM*	-3%	?	12%
Cc1ccc(O)c(C2=Nc3ccccc3N=C(c3cccs3)C2)c1	0%	?	15µM*	21µM*	3%	-1%
O=C(CSc1nnc(Cn2nnc(-c3ccccc3)n2)n1-c1ccccc1)Nc1ccccc1	0%	i	15µM*	20%	0%	-2%
COc1ccc(-c2nnc(SCc3cc(=O)c4cc(C)cc(C)c4[nH]3)n2C)cc1	.	8.2µM*	?	.	.	.
COc1ccc(N(C)C(=O)NCc2noc3ccc(C)cc23)c(OC)c1	.	?	i	.	.	.
N=c1oc2c3c4c(cc2cc1C(=O)Nc1ccccc1)CCCN4CCC3	-2%	i	i	4.1µM*	1.4µM*	-16%
CCc1ccc2[nH]c(=O)c(CN(Cc3ccccc3OC)Cc3nnnn3Cc3ccco3)cc2c1	?	21µM*	?	?	?	?
CC1(C)CC(=O)C=C(C#CC2(O)CCCCC2)C1	5.2µM*	23µM*	16µM*	.	.	13µM*
O=C(Nc1ccccc1N1CCCC1)c1cc(Cl)ccc1Cl	4%	i	i	17%	7%	1%
COc1ccccc1C1SCCN1S(=O)(=O)c1cccc(C(F)(F)F)c1 (configuration not stated)	-4%	i	16µM*	12%	3%	-23%
COc1ccc(CN2CCN(c3cc(C)nc4c5c(C)cc(C)nc5nn34)CC2)cc1F	-4%	i	2.3µM*	4%	9%	10%
O=C(O)c1cc(-c2cccnc2)nc2ccc(Br)cc12	-1%	i	i	-17%[9.22 µM]	2%	14%
CCOC(=O)c1c(C)[nH]c(C(=O)OCC(=O)Nc2sccc2C(N)=O)c1C	-6%	i	?	21µM*	?	-27%
Cc1cc(C)cc(N=Cc2ccc([N+](=O)[O-])s2)c1	?	?	?	21µM*	3.7µM*	21µM*
COc1ccc(CNC(=O)CSc2nc3ccsc3c(=O)n2Cc2ccccc2Cl)cc1	.	i	i	.	.	.
Cc1ccc(-n2cc(CNCCCn3ccnc3C)c(-c3ccc(F)cc3)n2)cc1	21µM*	?	21µM*	?	?	?
CCc1cnc2c(c1SCC(=O)Nc1ccc(OC)c(OC)c1)c(=O)n(C)c(=O)n2C	.	i	i	.	.	.
SMILES	HT1080NT lethal	KB-3-1 tox	KB-V1 MDR tox	MCF10A rerep	SW480 rereplic	HT1080 IDH1KD tx
CCCn1c(CN2CCN(C(=O)OCC)CC2)nc2cc([N+](=O)[O-])ccc21	-2%	i	?	9%	-2%	-10%
Cc1ccc2c(=O)cc(C(=O)NC3CCS(=O)(=O)C3)oc2c1 (configuration not stated)	-2%	i	i	-2%	-8%	10%
CCCNC(=O)c1ccc(COc2ccc(C(C)(C)C)cc2)o1	?	i	i	?	9%	-19%
CCCCOc1ccc(C(=O)N2CCN(CCc3ccccn3)CC2)cc1	.	i	i	.	.	.
CCNc1ccc(S(=O)(=O)N(C)C)cc1NCC(=O)Nc1ccc(Br)cc1F	-5%	i	16µM*	5%	2%	-2%
COc1ccc(C(=O)Nc2ncnc3nc[nH]c23)cc1	.	i	i	.	.	.
CC(=O)C1=C(O)C(CSCc2ccccc2)N(C)C1=O (configuration not stated)	2%	i	21µM*	5%	0%	-1%
O=C(N/N=C/c1cc(Br)cc(Br)c1O)c1ccncc1	?	i	i	?	1µM*	?
c1ccc(CN=C2NN=C(c3ccccc3)CS2)cc1	-11%	?	i	6%	1%	-9%
